Reference: PubChem BioAssay (Tox21)
Records with an inconclusive call do not appear. Active and inactive are the calls of the source. Calls follow the shape of the dose curve; as a rule, active = well fitted cell-killing curve with a large enough effect in the repeat runs (not every such curve was filed as active); inconclusive = weak or mixed curves, or effect the other way; inactive = no such curve, though single readings can be large or run the other way.

assay: qHTS assay to identify small molecule antagonists of the estrogen related receptor signaling pathway with the pleiotropic PPARgamma coactivator (PGC) from Tox21 10K library - cell viability counter screen (AID 1224840); conditions: PGC/ERR reporter cells viability, CellTiter-Fluor, 17.5 h; series mostly up to 92.4 µM; viability change, negative = cytotoxic: at the top concentration; also: nearly all actives have a fitted effect of over 40% in size
Text: National Center for Advancing Translational Sciences [NCATS]
NIH Chemical Genomics Center [NCGC]
U.S. Environmental Protection Agency [EPA]
National Institutes of Environmental Health Sciences [NIEHS]
National Toxicology Program [NTP]
U.S. Food and Drug Administration [FDA]
Estrogen related receptors (ERRs), the first orphan nuclear receptors discovered, play an important role in the control of cellular energy metabolism. ERRs are required for high-energy production in response to the environmental challenges. The pleiotropic PPARgamma coactivator (PGC) is a major partner of ERR and a key regulator in energy homeostasis. Together they have been implicated in the etiology of metabolic disorders such as Type 2 diabetes and metabolic syndrome. ERR-alpha was also identified as an adverse marker for breast cancer progression; ERR-alpha-positive tumors have a poor prognosis. To screen and to identify environmental compounds that perturb the ERR and PGC/ERR signaling pathways could provide valuable information for potential therapeutic or preventive measures in the treatment of metabolic disease. To differentiate true PGC/ERR antagonists or agonist from cytotoxic substances, the assay is multiplexed with cell viability assay.
Tox21 Assay Protocol Summary:
The PGC/ERR cells were dispensed at 2,000 cells/5 ul/well in 1536-well white plates using a Multidrop dispenser. After the assay plates were incubated at a 37 C/5% CO2 incubator for 6 hours, 23 nL of compounds dissolved in DMSO, positive and negative controls or DMSO only was transferred to the assay plate by a pin tool. The plates were incubated at 37 C for 17.5 hours. 1 ul/well of CellTiter-Fluor reagent was added into the assay plates using a Flying Reagent Dispenser. After 30-minute incubation at 37 C/5% CO2, the fluorescence intensity in the plates was measured using a ViewLux plate reader.
% is scaled to controls: 0 for no effect and ±100 for the full control effect.

SMILES | viability change, negative = cytotoxic
C=CC(=O)NC(C)(C)C | 2.25% (inactive)
OCCCO | 3.49% (inactive)
O=[N+]([O-])c1ccccc1CCO | -1.6% (inactive)
CC/C=C\CCO | 0.86% (inactive)
CS(C)=O | 0.556% (inactive)
CCC(=O)O[C@@H]1C[C@H]2CC[C@]1(C)C2(C)C | 12% (inactive)
CCC(C)CCCC(C)(C)O (stereo not given) | 2.86% (inactive)
OCCOc1cccc(OCCO)c1 | -1.1% (inactive)
CCCCCCC/C=C/C=O | 12.7% (inactive)
CO[C@@H]1[C@@H](O[C@@H]2O[C@H](C)[C@@H](O[C@H]3C[C@@](C)(O)[C@@H](O)[C@H](C)O3)[C@H](N(C)C)[C@H]2O)[C@@H](CC=O)C[C@@H](C)[C@@H](O[C@@H]2CC[C@H](N(C)C)[C@@H](C)O2)/C=C/C=C/C[C@@H](C)OC(=O)C[C@H]1OC(C)=O | -22.2% [at 42.5 µM] (inactive)
O=C(O)c1cc(C(=O)O)cc([N+](=O)[O-])c1 | 6.7% (inactive)
C/C=C1\[C@H]2C=C(C)C[C@]1(N)c1ccc(=O)[nH]c1C2 | 16.4% [at 42.5 µM] (inactive)
[O-][n+]1ccc(Cl)cc1 | -3.24% (inactive)
O=c1c2ccccc2oc2ccccc12 | 7.18% (inactive)
O=C(OC1C[C@H]2CC[C@@H](C1)[N+]21CCCC1)C(O)(c1ccccc1)c1ccccc1 (stereo not given in full) | 11.3% [at 42.5 µM] (inactive)
CCCc1nc(C)c2c(=O)[nH]c(-c3cc(S(=O)(=O)N4CCN(CC)CC4)ccc3OCC)nn12 | -10.4% [at 42.5 µM] (inactive)
CCC(C)C1N=C(C)C(C)S1 (stereo not given) | 0.002% (inactive)
C1=COCCC1 | 4.4% (inactive)
CCCC1CCCC(=O)O1 (stereo not given) | 0.535% (inactive)
Cc1c(Cl)cccc1[N+](=O)[O-] | 6.31% (inactive)

SMILES | viability change, negative = cytotoxic
CC(=O)c1ccc(Cl)c(Cl)c1Cl | 2.91% (inactive)
C=C[Si]1(C)O[Si](C)(C=C)O[Si](C)(C=C)O[Si](C)(C=C)O1 (stereo not given) | -0.158% (inactive)
C[C@H]1C[C@H]2[C@@H]3CCC4=CC(=O)C=C[C@]4(C)[C@@]3(F)[C@@H](O)C[C@]2(C)[C@@]1(O)C(=O)COP(=O)(O)O | 1.68% (inactive)
COC(=O)C(C)(C)C | -13.3% (inactive)
COc1ccc(/C=C/c2cc(OC)cc(=O)o2)cc1 | -8.41% [at 42.5 µM] (inactive)
CC(C)CC(C)(C)C | -13.6% (inactive)
Nc1ccc(F)cc1F | 7.38% (inactive)
CCC(C(=O)O)c1ccc(N2Cc3ccccc3C2=O)cc1 (stereo not given) | 0.441% [at 42.5 µM] (inactive)
CCCCCCOC(=O)c1ccccc1 | -14.3% (inactive)
Cc1cccc(C)c1NC(=O)CN1CCCC1 | 0.652% [at 42.5 µM] (inactive)
Cc1c(-c2cccnc2)c2ccccc2n1CCCCC(=O)O | 7.4% (inactive)
O=C(O)c1ccc2c(c1)nc(C(=O)NC1CCN(C3CC3)CC1)n2Cc1cc(-c2ccc(Cl)s2)on1 | -11.5% [at 19 µM] (inactive)
CCCCCCCCCCCCN1CCOCC1 | 5.34% (inactive)
COc1ccc(C(=O)Nc2ccccc2)cc1[N+](=O)[O-] | -11.3% (inactive)
CC(Cc1ccccc1)(NC(=O)CN)c1ccccc1 (stereo not given) | -1.13% [at 42.5 µM] (inactive)
CC(CCl)OC(C)CCl (stereo not given) | 5.05% (inactive)
CC(C)(C)N | 0.601% (inactive)
CO[C@@H]1COCC[C@@H]1N[C@@H]1CC[C@@](C(=O)N2CCc3ncc(C(F)(F)F)cc3C2)(C(C)C)C1 | 1.99% (inactive)
CC(C(=O)O)c1ccc2c(c1)Cc1cccnc1O2 (stereo not given) | 2.18% [at 42.5 µM] (inactive)
CC(C)Oc1ccccc1O | 0.528% (inactive)
